KCNH2 WT inh – KCNH2 (human, wildtype) channel inhibition. U2OS, BacMam KCNH2, thallium flux FluxOr; hits give low values. activity change, % at 1.84 µM. Q12809. hit rate 0.37% among 340,000. AID 720551;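 active = maximum activity change below -70%; inconclusive = maximum activity change between -70% and -50%; inactive = maximum activity change above -50%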; also: % is scaled to controls: 0 for no effect and ±100 for the full control effect
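U2OS cells were transduced with wild-type KCNH2 virus (2.03 x 10^8 / mL) for 4 h at room temperature, then cultured overnight at 37 C. Thallium flux was read with FluxOr dye. Rate constants were normalized to DMSO controls.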
PTAP TSG101 blk – blocks PTAP/TSG101 interaction to inhibit HIV-1 budding. Fluorescence polarization, FITC-PTAP peptide / Tsg101 binding. Potency, µM (highest dose often 115 µM), without a hit: at the top dose activity change, negative = inhibition, usual class: inhibitors. 340,000 tested, under 10 active. AID 493005; active = well fitted inhibition curve with a large enough effect in the main read-out, with a control signal flat, not every such curve was filed as active; inconclusive = small, poorly fitted or top-dose-only effect, or effect the other way, or a change in a side signal; inactive = no such curve, though single readings can be large or run the other way; also: potency is read from the fitted curve at half-maximal effect; % of control where 0% means no effect
Target sequence (Q99816 whole entry, looked up): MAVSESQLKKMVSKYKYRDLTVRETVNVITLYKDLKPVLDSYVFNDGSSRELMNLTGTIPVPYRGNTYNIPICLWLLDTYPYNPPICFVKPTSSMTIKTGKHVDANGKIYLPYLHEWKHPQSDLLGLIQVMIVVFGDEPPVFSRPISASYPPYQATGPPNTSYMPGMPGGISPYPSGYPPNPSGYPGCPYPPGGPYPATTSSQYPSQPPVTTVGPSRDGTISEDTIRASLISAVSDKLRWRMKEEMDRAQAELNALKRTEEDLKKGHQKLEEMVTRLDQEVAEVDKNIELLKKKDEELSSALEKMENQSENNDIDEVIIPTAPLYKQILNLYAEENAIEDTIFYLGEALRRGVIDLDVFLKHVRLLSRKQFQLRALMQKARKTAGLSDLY
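Fluorescence anisotropy tracks displacement of a FITC-tagged PTAP peptide (50 nM) from the Tsg101 binding domain (10 uM), following a 20 min room-temperature incubation at pH 7.5.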
Tb PFK inh – inhibitors of T. brucei phosphofructokinase | hit rate 0.17% among 330,000 | O15648 | Potency, µM (series often up to 57.5 µM), for inactives: at the top dose activity, negative = inhibition, hits mostly inhibitors | T. brucei PFK, ADP-Glo luminescence | AID 485367; active = well fitted inhibition curve with a large enough effect; inconclusive = small, poorly fitted or top-dose-only effect, or effect the other way;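 also: potency is read from the fitted curve at half-maximal effect; 0% = uninhibited 1x PFK enzyme wells and -100% = no-enzyme wells; nearly all actives have a fitted effect of over 60% in size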
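Luminescent ADP detection (ADP-Glo, two-step: ATP depletion then ADP-to-ATP conversion for luciferase) reported PFK activity after 45 min room-temperature reaction of 1.25 nM enzyme with 0.5 mM F6P and 0.1 mM ATP at pH 8.0.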
KCNH2 3.1 inh – blocks the human KCNH2 3.1 channel isoform; AID 720553; activity change, % (tested at about 1.8 µM); hit rate 0.95% among 340,000; U2OS KCNH2 3.1, thallium flux FluxOr; hits give low values;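 active = maximum activity change below -70%; inconclusive = maximum activity change from -70% to -50%; inactive = maximum activity change above -50%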;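 also: thallium influx rate constant from kinetic fluorescence after stimulation buffer; % is scaled to controls: 0 for no effect and ±100 for the full control effect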
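U2OS cells transduced with KCNH2 3.1 mutant virus (1.77 x 10^8 /mL, 4 h), plated overnight at 37 C, loaded 45 min with FluxOr dye plus Red40 quencher. Thallium flux rate constant from kinetic reads after stimulation buffer, normalised to controls.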
Active calls of the source: *; u = inconclusive; x = no result shown; [ ] = dose if it differs, or a comment. Compounds with a hit are over-represented: about 1.2% of the library has one in this group of screens.

SMILES | KCNH2 WT inh | PTAP TSG101 blk | Tb PFK inh | KCNH2 3.1 inh
O=C(NCCc1csc(-c2ccccc2)n1)c1ccc(Br)o1 | -0.1 | -4.6% | -0.3% | 5.0
COc1ccc(NC(=O)c2ccc(C)cc2)c(OC)c1 | -170.2* | 0.0% | -6.5% | -154.0*
Nc1nc2ccccc2n1CCOc1ccccc1Cl | 13.8 | -6.8% | -20.2% | -10.2
Cc1c(OC(C)C(=O)NCc2ccncc2)ccc2c3c(c(=O)oc12)CCCC3 (stereo not drawn) | -9.9 | -10.4% | 0.9% | -77.8*
CC(C)(CNC(=O)c1ccc(-c2ccccc2Cl)o1)N1CCOCC1 | -0.9 | -11.5% | -10.6% | 0.0
O=C(Nc1ccccc1N1CCN(C(=O)c2ccc(Cl)cc2)CC1)c1ccc2c(c1)OCO2 | -47.7 | 0.6% | -3.0% | -82.3*
O=C(NCc1ccccc1)c1onc(CSc2ccc(F)cc2)c1C(=O)NCCCN1CCOCC1 | u | 0.3% | -2.0%[0.46 µM] | -80.6*
Nn1c(SCc2cccc(Br)c2)nnc1-c1cccnc1 | -0.8 | 0.9% | -3.1% | -98.9*
O=C(NCC(=O)N1CC=C(c2ccccc2)CC1)c1ccc(OC(F)F)cc1 | 34.6 | 4.1% | 14.5% | -79.6*
Cc1nc(N2CCN(c3ccccn3)CC2)c2c(C)c(C(=O)Nc3ccccc3F)sc2n1 | 5.3 | 3.2% | -1.4% | -45.1
O=C(Nc1ccc(S(=O)(=O)NCc2ccccc2)cc1)C1CCCCC1 | 5.2 | -1.4% | 0.6% | -71.9*
COc1ccc(C(=O)OCc2c(-c3ccccc3)ncc3ccccc23)cc1 | -12.3 | -3.6% | -0.5% | -70.0*
COc1ccccc1NCCC(=O)OCC(=O)Nc1ccccc1F | -4.8 | -5.3% | 4.2% | 6.4
O=C1COc2ccc(N3C(=O)c4ccccc4C3=O)cc2N1 | x | x | -1.2% | x
Cc1ccccc1CCN1CCCC(CN(C)C(=O)C(=O)c2ccco2)C1 (stereo not drawn) | -1.7 | 2.3% | 6.1% | -89.7*
CCC(=O)N1CC2(CC(c3cccc(NC(=O)COc4ccc(Cl)cc4)c3)=NO2)C[C@@H]1C(N)=O (stereo partly drawn) | x | x | -12.3% | x
Cc1ccc(-n2cc(CN3CCC(O)(c4ccccn4)CC3)c(-c3ccc(F)cc3)n2)cc1 | u | -4.0% | -3.5% | -73.3*
COc1cccc(C(=O)OCC(=O)Nc2cc(C)on2)c1OC | -2.2 | 1.7% | 3.7% | 2.5
O=c1c(Cc2c(F)cccc2Cl)c(O)ccn1CC1CCCO1 (stereo not drawn) | -7.5 | -2.7% | 4.5% | -5.9
CC(C)(C)OC(=O)NCc1ccc(CNC(=O)c2ncn(Cc3ccccc3)c2C(=O)NCc2ccc(CNC(=O)OC(C)(C)C)cc2)cc1 | x | x | 5.2% | x
CCc1nnc(NC(=O)CN2CCC(O)(c3ccccc3OC)CC2)s1 | -10.1 | -0.4% | -6.0% | 5.0
Cc1c(C)n(C)c2ccc(C(=O)NCCCN3CCCC3)cc12 | 7.8 | -4.4% | -9.9% | -97.0*
Cc1cc(C)nc(NC(=O)/C=C/c2cccs2)c1 | 6.0 | -7.1% | 2.3% | -8.7
N=c1n(Cc2ccc(Cl)cc2)c2ccccc2n1CC(O)COc1ccccc1 (stereo not drawn) | u | -5.3% | -11.9% | -84.8*
O=C(NCCCN1CCN(CCCNC(=O)c2cccc(Cl)c2)CC1)c1cccc(Cl)c1 | -99.7* | -0.5% | -1.4% | -88.6*
SMILES | KCNH2 WT inh | PTAP TSG101 blk | Tb PFK inh | KCNH2 3.1 inh
COc1ccc(NC(=O)c2cc(C)no2)cc1 | 2.6 | -0.6% | 3.6% | -16.1
CCOC(=O)C1CCN(C(=O)COC(=O)c2ccc([N+](=O)[O-])o2)CC1 | -17.4 | -1.0% | -0.1% | -4.2
Cc1cccc(NC(=O)Nc2ccc(Oc3c(F)c(F)c(F)c(F)c3F)cc2)c1 | -11.4 | -5.1% | 2.9% | -5.4
OCC1(Cc2ccc(Cl)cc2)CCN(CCCc2ccccc2)CC1 | u | -0.4% | -4.2% | -89.2*
CCc1cc(SC#N)cc(C)c1N | 12.2 | -2.7% | -4.7% | -73.6*
COc1ccccc1Nc1nc(N)nc(CN2CCC(Cc3ccccc3)CC2)n1 | -155.2* | -2.3% | 6.4% | -104.0*
Cc1coc2c(C)c3oc(=O)c(CCC(=O)NCCCN4CCOCC4)c(C)c3cc12 | -0.2 | -6.0% | 0.6% | 11.3
Nn1c(SCc2cccc(F)c2)nnc1-c1cccnc1 | 2.2 | -0.9% | -0.5% | 2.5
CCOC(=O)c1ccc2[nH]c3c(c2c1)CCCCC3=O | 26.9 | -1.4% | -0.6% | -167.1*
C=C(C)C(=O)Nc1cccc(C2=NOC3(C2)C[C@@H](C(N)=O)N(C(=O)c2cc([N+](=O)[O-])cc([N+](=O)[O-])c2C)C3)c1 (stereo partly drawn) | 4.6 | -2.2% | u | 1.7
COC(=O)c1ccc(C(=O)Nc2ccc3c(c2)C(=O)NC3=O)cc1 | 11.9 | -1.1% | -2.6% | -95.9*
CCN(CC)c1ccc2cc(-c3nc4ccccc4n3C)c(=O)oc2c1 | -1.5 | u | -1.3% | -11.8
O=C(CN(CC1CCCO1)C(=O)CNS(=O)(=O)c1ccc(F)cc1)NCCc1ccccc1 (stereo not drawn) | -5.8 | 0.7% | 6.3% | -20.0
CN1CCN(c2ccc(C(=O)c3ccc(Br)cc3)cc2[N+](=O)[O-])CC1 | -20.1 | -3.3% | 4.5% | -81.3*
N#Cc1ccc(NC(=O)CN2CCN(c3ccccn3)CC2)cc1 | 39.7 | -6.3% | 1.4% | -76.3*
FC(F)c1nnc2ccc(Cl)nn12 | -1.6 | -8.5% | -3.5% | 6.2
O=C(c1ccc(CS(=O)c2ccccc2Cl)o1)N1CCN(c2ccccn2)CC1 (stereo not drawn) | 7.8 | 0.2% | -0.4% | 10.2
CCN(CC)C(=O)C1=C(C)N(CCC2=CCCCC2)C(=O)C(CC(=O)NC(c2ccccc2)c2ccccc2)C1 (stereo not drawn) | -87.7* | x | x | -15.0
OCC1(Cc2ccc(Cl)cc2)CCN(Cc2ccccc2F)CC1 | 11.4 | -2.5% | -0.8% | u
CC(C)(C)NC(=O)C(c1ccc(-c2ccccc2)cc1)N(C[C@H]1CC[C@@H]([C@@H]2CC[C@H](CO)O2)O1)C(=O)c1ccc(C(C)(C)C)cc1 (stereo partly drawn) | 3.0 | -0.9% | -1.6% | 2.3
COc1ccc(C[C@H]2CN3C(=NC[C@@H]3Cc3ccc(O)cc3)N2CCNC(=O)c2ccc(C)c(Br)c2)cc1 | -81.4* | -4.8% | 0.4% | -0.3
Cc1ccc(S(=O)(=O)Nc2cccc(C(=O)N3CCC(C(N)=O)CC3)c2)cc1 | -24.3 | -5.7% | -0.8% | -2.0
Cc1ccc(S(=O)(=O)Nc2ccc3c(c2)nc(CCN2CCN(c4ccccn4)CC2)n3C)cc1 | -41.0 | -2.2% | 0.9% | -96.2*
COc1ccc(/C=N/NC(=O)c2nc(-c3ccccc3)cc(-c3ccccc3)n2)cc1OC | -3.5 | 0.0% | -2.5% | -72.4*
Cc1nn(CC(=O)OCCOc2ccc(Br)cc2)c(C)c1[N+](=O)[O-] | -15.3 | -4.5% | -2.9% | -73.3*
C=CCn1c(SCc2c(C)noc2C)nc2sc3c(c2c1=O)CCCC3 | -6.7 | -0.3% | -1.6% | -0.7
COc1ccc(CNC(=O)[C@@H](NC(=O)C2CCN(S(=O)(=O)c3ccc(C)cc3)CC2)C(C)C)cc1OC | -12.3 | 0.2% | -5.2% | -74.5*
N#Cc1ccc(N2C(=O)[C@@H]3C(C(=O)c4ccc5ccccc5n4)=NN[C@@H]3C2=O)cc1 | -97.6* | -1.4% | 2.2% | 0.5
Clc1ccc(C2=CSC3=NCCN23)c(Cl)c1 | 1.4 | -10.3% | x | -0.2

Bioassay records from PubChem.
